Measured values reported in PubChem BioAssay (NCATS).
Activity calls are given as the source filed them. The call rests on the fitted dose curve; in most records, active means well fitted curve in the direction sought with a large enough effect; inconclusive means small, poorly fitted or top-dose-only effect, or another doubt; inactive means no such curve, though single readings can be large or run the other way.

test: Cellular Toxicity (caspase-3) HUV-EC-C (AID 656); conditions: HUV-EC-C cells, caspase-3 activation (apoptosis), vehicle = 0, 100 µM tamoxifen = 100%; series mostly up to 92.2 µM;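 further: cells exposed to compound for 16 h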
Description: NIH Chemical Genomics Center [NCGC]
NIH Molecular Libraries Screening Centers Network [MLSCN]
National Institutes of Environmental Health Sciences [NIEHS]
National Toxicology Program [NTP]
We have developed a 1536-well cell-based assay for quantitative high throughput screening (qHTS) against a number of cell lines to determine in vitro caspase 3/7 of small molecules. This particular assay uses the HUV-EC-C cell line which is derived from normal human vascular endothelial cells.
NCGC Assay Protocol Summary:
The Caspase-Glo 3/7 assay (Promega) is a homogeneous method to measure caspase-3 and caspase-7 activities in cultured cells. The quantitation of caspase 3/7 activity is based on the cleavage of a peptide-aminoluciferin substrate. After caspase cleaves the substrate the free aminoluciferin is liberated and serves as the substrate of luciferase, which generates the light. The luminescent signal is proportional to amount of caspase 3/7 activity present.
Using the Caspase-Glo 3/7 assay, the amount of caspase 3/7 activity was measured in the HUV-EC-C cell line with complete culture medium following compound treatment for 16 hours. The assay was performed in opaque white 1536-well plates. In the screen, tamoxifen and doxorubicin were used as positive controls. Library compounds were measured for their ability to cause the activation of caspase 3/7 in the cell line, as reflected by an increase in luminescence signal, in a concentration-dependent manner. Data were normalized to the controls for basal activity (DMSO only) and 100% stimulation (100 uM tamoxifen). AC50 values were determined from concentration-response data modeled with the standard Hill equation.
qHTS protocol for caspase 3/7 assay in HUV-EC-C cell line
[Step] [Parameter] [Value] [Description]
1. Reagent; 5 uL; 1000 HUV-EC-C cells/well
2. Time; 5 hr; 37 °C incubation
4. Controls; 23 nL; Tamoxifen 0.23 uM to 100 uM & doxorubicin 7.0 pM to 100 uM
5. Time; 16 hr; 37 °C incubation
6. Reagent; 5 uL; Caspase-Glo 3/7 reagent
7. Time; 20 min; Room Temperature
8. Detection; Luminescence; Viewlux plate reader
Keywords: caspase 3/7, apoptosis, HUV-EC-C cell line, luminescence, NTPHTS, NTPHTS_NCGC, NIEHS, EPA, DSSTox, MLSMR, MLSCN, NIH Roadmap, qHTS, NCGC

| Compound | outcome |
| --- | --- |
| O=C(c1ccccc1)c1ccccc1 | inactive |
| Cc1ccc(O)cc1 | inactive |
| CCCCCCCCCCCCCCCC[n+]1ccccc1 | inactive |
| Nc1c2ccccc2nc2ccccc12 | inactive |
| Cc1cc(C(C)(C)C)c(O)c(C(C)(C)C)c1 | inactive |
| C1=CC2C3C=CC(C3)C2C1 (stereo unspecified) | inactive |
| CC(C)C(C)(C)C(C)(C)C(C)(C)S | inactive |
| Nc1ccc(O)cc1 | inactive |
| Nc1cccc2c(N)cccc12 | inactive |
| CC(=O)OC/C=C(C)/C=C/C=C(C)/C=C/C1=C(C)CCCC1(C)C | inactive |
| OCc1c[nH]c2ccccc12 | inactive |
| c1ccc2occc2c1 | inactive |
| CC(C)(C)c1ccc(O)c(O)c1 | inactive |
| CCCC(=O)c1cc(O)c(O)cc1O | inactive |
| Oc1ccccc1 | inactive |
| O=C(Oc1ccccc1)c1ccccc1O | inactive |
| Brc1ccccc1-c1ccccc1 | inactive |
| O=C(NO)c1ccccc1 | inactive |
| CC(C)(c1ccc(O)cc1)c1ccc(O)cc1 | inactive |
| COc1cc(C=O)ccc1O | inactive |
| CCCCC(CC)COC(=O)c1ccccc1C(=O)O (stereo unspecified) | inactive |
